The record followed here is PubChem BioAssay AID485273 (Sanford-Burnham Center for Chemical Genomics, 2010).

The whole screen tested about 330,000 compounds, of which about 1,500 (0.45%) were called active. The full list was thinned out, with actives kept by preference. A number with no mark means an inactive call. Rule as the data show it: active = inhibition above about 45% (passing the limit was not always enough); inconclusive = no clear call, values can overlap the other calls.

Ubiquitin-conjugating enzyme E2 N (Homo sapiens), sequence (P61088 whole entry, looked up): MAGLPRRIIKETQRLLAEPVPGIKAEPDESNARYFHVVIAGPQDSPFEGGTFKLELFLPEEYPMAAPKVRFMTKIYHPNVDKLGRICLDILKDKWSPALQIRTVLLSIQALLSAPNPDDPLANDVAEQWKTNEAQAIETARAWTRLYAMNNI

The experiment concerns the target Ubiquitin-conjugating enzyme E2 N (Homo sapiens) (UniProt P61088). In words: blockers of UBC13 ubiquitin chain synthesis – biochemical, TR-FRET, uHTS, primary screen (AID 485273). Particulars: UBC13 polyubiquitin chain formation, at 20 µM, stronger effect = higher value. On the technique in general: In TR-FRET formats the signal depends on donor and acceptor labels being close together.
`CNCC(O)c1cc(F)c(OCc2ccccc2)c(OCc2ccccc2)c1F` (stereo not given): the inhibition is 69.2% (active).

Take `CCCC[N+]1(C)C2CC(OC(=O)C(CO)c3ccccc3)CC1C1OC12` (stereo not given): the inhibition was 1.6%.

Consider `CCOC(=O)c1c(C)c(C(=O)N2CCC3(CC2)OCCO3)c(C)n1CC`, for which the inhibition was -14.5%.

Regarding `CCN(N=Nc1nonc1OC)c1nonc1OC`, the inhibition was -6.3%.

Consider `O=C1NC(=O)C(CCc2ccccn2)(Cc2cccc(Cl)c2Cl)C(=O)N1c1ccc(Br)cc1` (stereo not given), for which the inhibition was 0.9%.

The inhibition is the relative decrease from the control value, in per cent.
